In all, about 420,000 compounds went through this assay and about 64,000 (15%) were called active. Not shown: some 27% with an inconclusive outcome. Calls follow the shape of the dose curve; as a rule, active = well fitted inhibition curve with a large enough effect; inconclusive = small, poorly fitted or top-dose-only effect; inactive = flat fitted curve, though single readings scatter. The list is a sample of the results. Entries that show only a call come without a potency.
Test: qHTS for Inhibitors of human tyrosyl-DNA phosphodiesterase 1 (TDP1): qHTS in cells in absence of CPT; also: nearly all actives have a fitted effect of over 55% in size
Conditions: DT40 Tdp1-/- hTDP1 cells, no CPT, ATP luminescence, 48 h; activity change, negative = growth inhibition: at 46.2 µM (top of the series)
In short: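 Readout: luminescence from CellTiter-Glo after 30 min in the dark at RT. Cells: DT40 Tdp1-/- with stable hTDP1, 400/well. Exposure: compounds alone, ≥48 hr, 37 °C.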
In the case of `Cc1ccc(NS(=O)(=O)c2c(C)[nH]c(=O)[nH]c2=O)cc1C`, the Potency is reported as “inactive”.
With `CCC1CCCCN1C(=O)CSc1nc(C)cc(C)n1` (stereo unspecified) the Potency was “inactive”.
In the case of `Cn1cnc([N+](=O)[O-])c1Sc1ccccc1`, the Potency is reported as 23.1 µM (active).
With `CCn1c(CC(=O)Nc2ccccc2)nnc1SCC(=O)N1CCOCC1` the Potency was “inactive”.
In the case of `CCCCC[C@H]1CN(C2CCCCC2)C(=O)[C@@H]1CC(=O)NCc1ccc(OC)cc1`, the Potency is reported as 10 µM (active).
For `COc1ccc(C(=O)CSc2nnc(-c3ccco3)o2)cc1`, the Potency was “inactive”.
For `COc1ccc(-c2noc(CSc3nnc(-c4ccccc4)n3-c3ccc(F)cc3)n2)c(OC)c1`, the Potency was 20.6 µM (active).
For `COCCCNS(=O)(=O)c1cccc(S(=O)(=O)c2cccc(S(=O)(=O)NCCCOC)c2)c1`, the Potency was “inactive”.
With `CCSc1sc(CC)cc1C=O` the Potency was “inactive”.
With `COC(=O)CN1C(=S)N(c2ccccc2)C(=O)C1CC(=O)Nc1ccc(Cl)cc1` (stereo unspecified) the Potency was “inactive”.
With `COc1ccccc1Nc1nnc(SC(C)C(=O)NC2CC2)s1` (stereo unspecified) the Potency was “inactive”.
In the case of `Cc1ccc(NC(=O)c2cc(S(=O)(=O)NCCC3=CCCCC3)ccc2F)cc1C`, the Potency is reported as 25.9 µM (active).
In the case of `Cc1cccc(NC(=O)c2cccnc2Cl)n1`, the Potency is reported as “inactive”.
In the case of `O=C(COC(=O)CCc1nc2ccccc2c(=O)[nH]1)Nc1ccc(N2CCOCC2)cc1`, the Potency is reported as “inactive”.
With `O=C(Nc1ccc(OCC(=O)N2CCOCC2)cc1)c1cc(F)c(F)cc1Cl` the Potency was “inactive”.
For `O=C(CSc1nccn1-c1ccc(F)cc1)Nc1cccc2ccccc12`, the Potency was 14.6 µM (active).
For `COc1ccc(-n2nc(C(=O)NCCc3ccc(Cl)cc3)c3c4ccccc4n(C)c3c2=O)cc1Cl`, the Potency was 13 µM (active).
For `CC(C)c1ccc(NC(=S)NC2CC3C=CC2C3)cc1` (stereo unspecified), the Potency was 29.1 µM (active).
In the case of `CCOC(=O)Cn1c(SC)nc2sc3c(c2c1=O)CC(C)(C)OC3`, the Potency is reported as 14.6 µM (active).
For `CCOCCCNC(=S)N1CCC(NC(=O)C2CCCCC2)CC1`, the Potency was “inactive”.
For `CC(C)=N/N=C1/NC(=O)C(Cc2ccccc2)S1` (stereo unspecified), the Potency was “inactive”.
In the case of `O=C(/C=C/[C@H]1O[C@@H](n2ccc(=O)[nH]c2=O)[C@H](O)[C@@H]1O)NCc1ccccn1`, the Potency is reported as “inactive”.
In the case of `O=c1c(=O)n(Cc2c(F)cccc2Cl)ccn1Cc1ccccc1`, the Potency is reported as “inactive”.
With `CCOC(=O)c1c(C)[nH]c(C(=O)OCC(=O)N2CCCC2=O)c1C` the Potency was “inactive”.
For `COc1cccc(CNC(=O)C2CCC(CNS(=O)(=O)c3cccs3)CC2)c1` (stereo unspecified), the Potency was “inactive”.
In the case of `CC1(C)CC(=O)C(C=NCCC2=CCCCC2)=C(O)C1`, the Potency is reported as “inactive”.
In the case of `O=C(O)/C=C/C(=O)NNc1ccc([N+](=O)[O-])cc1`, the Potency is reported as 18.4 µM (active).
With `COc1ccc(S(=O)(=O)Nc2cc(C)on2)cc1NC(C)=O` the Potency was “inactive”.
For `COc1ccc(COCC(O)CN2CCC(C(N)=O)CC2)cc1` (stereo unspecified), the Potency was “inactive”.
With `CCCCCCn1c(=O)n2n(c1=O)C[C@]1(OC(=O)NCc3ccc(OC)c(OC)c3)CN(S(=O)(=O)c3ccc(C)cc3)C[C@]1(O)C2` the Potency was 20.6 µM (active).
In the case of `COc1ccc(-c2ccc(CN3C(CC(C)C)C(=O)N(Cc4cn(CC5CCCCC5)nn4)CCS3(=O)=O)cc2)cn1` (stereo unspecified), the Potency is reported as 18.4 µM (active).
In the case of `CC(NC(=O)COC(=O)CCC(=O)c1ccc(Cl)cc1)c1ccccc1` (stereo unspecified), the Potency is reported as “inactive”.
For `O=c1c(-c2cc(F)cc(F)c2)nc2cnc(Oc3ccccc3)nc2n1C[C@H]1CCCO1`, the Potency was “inactive”.
In the case of `O=C(c1ccccc1)c1cccn1CC(=O)N1CCN(c2ccc(F)cc2)CC1`, the Potency is reported as “inactive”.
For `Cc1cccc(NC(=O)CSc2nnc(NC(=O)CN3CCOCC3)s2)c1`, the Potency was “inactive”.
In the case of `Nc1nonc1-c1noc(-c2ccc(Br)o2)n1`, the Potency is reported as “inactive”.
In the case of `COc1ccc(NC(=O)CCCNC(=O)Cn2cnc3sc4c(c3c2=O)CCCC4)cc1OC`, the Potency is reported as “inactive”.
In the case of `O=C(NCCC1CCCCN1S(=O)(=O)c1ccc(F)cc1)C(=O)NC1CC1` (stereo unspecified), the Potency is reported as “inactive”.
With `CC(C)CCNC(=O)C1CCC(CNc2c(N3CCC(C)CC3)c(=O)c2=O)CC1` (stereo unspecified) the Potency was “inactive”.
With `O=C(CCN1C(=O)c2ccncc2C1=O)Nc1ccc2c(c1)OCCO2` the Potency was “inactive”.
In the case of `C=CCn1c(SCC(=O)NC(=O)Cc2ccccc2)nc2ccccc2c1=O`, the Potency is reported as “inactive”.
With `COc1ccc(C(=O)Nc2cccc(S(C)(=O)=O)c2)cc1` the Potency was 23.1 µM (active).
For `C=CCOC(=O)C1=C(C)N=C2SCCC(=O)N2C1/C=C/c1ccccc1OC` (stereo unspecified), the Potency was “inactive”.
For `CCN(CC)Cc1nc2sc(C)c(C)c2c(=O)[nH]1`, the Potency was “inactive”.
With `COCCCn1c(SCC(=O)Nc2ccccc2)nnc1-c1ccncc1` the Potency was “inactive”.
In the case of `CC(=O)Nc1ccc(S(=O)(=O)N2CCC(C(=O)NC3CC3)CC2)cc1`, the Potency is reported as “inactive”.
With `COc1ccc2c(c1)SC(C)CC2=O` (stereo unspecified) the Potency was “inactive”.
For `CCn1c(SCC(=O)NCC2CCCO2)nc2cc(S(=O)(=O)N3CCCCC3)ccc21` (stereo unspecified), the Potency was “inactive”.
With `CS(=O)(=O)Nc1cccc(-c2cn3ccccc3n2)c1` the Potency was “inactive”.
For `c1ccc(CCC2=NCCn3cccc32)cc1`, the Potency was “inactive”.
In the case of `Cc1ccc(CN2CCN(c3ncccn3)CC2)c(C)c1`, the Potency is reported as “inactive”.
In the case of `CN1CC(O)c2cc(N=NC(N)=O)c(O)cc21` (stereo unspecified), the Potency is reported as “inactive”.
For `Cc1cc(C(=O)OC(C)C(=O)NC2CCCCC2C)c(C)o1` (stereo unspecified), the Potency was “inactive”.
With `Cc1ccc(N2CC(NC(=O)Cc3cccs3)CC2=O)cc1` (stereo unspecified) the Potency was “inactive”.
With `C=CCN1C(=O)C2(OCCCO2)c2cccc(Cl)c21` the Potency was “inactive”.
With `Cc1cccc(N2CCN(c3ccc(C(N)=O)cc3[N+](=O)[O-])CC2)c1C` the Potency was “inactive”.
For `COc1ccc(Cl)cc1NC(=O)CNc1ccccc1F`, the Potency was “inactive”.
In the case of `O=C(NCCc1ccc2c(c1)OCCO2)c1cc2ccccc2o1`, the Potency is reported as 20.6 µM (active).
With `CCOC(=O)c1ccc(NC(=O)CC2C(=O)N(c3ccccc3)C(=O)N2Cc2cccs2)cc1` (stereo unspecified) the Potency was 20.6 µM (active).
In the case of `Cc1ccc(S(=O)(=O)NCC(=O)N2CCOCCOCCOCCOCC2)cc1`, the Potency is reported as “inactive”.
With `O=C(Nn1c(-c2ccccc2)nc2ccccc2c1=O)c1ccc([N+](=O)[O-])cc1` the Potency was “inactive”.
For `COc1ccc(C(=O)N2CCCN(C)CC2)c(OC)c1`, the Potency was “inactive”.
With `O=C(CCC(=O)OCc1ccc(Cl)cc1)Nc1ccccc1` the Potency was “inactive”.
In the case of `CN1CCN(S(=O)(=O)c2ccc3[nH]cc(C(=O)O)c(=O)c3c2)CC1`, the Potency is reported as “inactive”.
With `CCOC(=O)C1(Cc2cccc(OC)c2)CCN(Cc2csc(C(C)=O)c2)CC1` the Potency was 13 µM (active).
For `CCCCNC1(C#N)CCN(Cc2ccccc2)CC1`, the Potency was “inactive”.
Potency is read from the fitted curve at half-maximal effect.
